The values that follow come from PubChem BioAssay (NCATS).

Inconclusive results are not listed. Unmarked numbers belong to inactive results. Active and inactive are the calls of the source. Calls follow the shape of the dose curve; as a rule, active = well fitted curve in the direction sought with a large enough effect; inconclusive = small, poorly fitted or top-dose-only effect, or another doubt; inactive = no such curve, though single readings can be large; an effect the other way counts as inactive or inconclusive.

Test [1] concerns the target ATP-dependent 6-phosphofructokinase (Trypanosoma brucei brucei) (UniProt O15648). Description: qHTS Assay to Find Inhibitors of T. brucei phosphofructokinase: hit validation (AID 492961). Also: % is scaled to controls: 0 for no effect and ±100 for the full control effect. The gist of the method: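 Luminescence from ADP-Glo reports ADP generated as T. brucei PFK (1.25 nM) phosphorylates 0.5 mM fructose-6-phosphate using 0.1 mM ATP. Reactions ran 45 min at room temperature, pH 8.0.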

Test [2] can be described thus: qHTS profiling for inhibitors of Plasmodium falciparum proliferation (AID 504749). Also: potency is read from the fitted curve at half-maximal effect.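 As to activity, negative = inhibition: 0% = DMSO vehicle and full inhibition = artemisinin control.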 As to all read-outs here: nearly all actives have a fitted effect of over 60% in size. The conditions noted are these: P. falciparum in erythrocytes, SYBR Green DNA, 72 h; for activity, negative = inhibition: at 28.7 µM (top of the series). The essentials:
(§1)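 Each compound contacts P. falciparum-infected red blood cells for 72 h at 37 C; lysis buffer (Tris, EDTA, saponin, Triton X, SYBR Green I) is added and fluorescence measured next morning; values normalized to controls.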

A further test relates to 3D7. The test is described as above. To be noted: P. falciparum in erythrocytes, SYBR Green DNA, 72 h; series mostly up to 28.7 µM. The gist of the method:
as §1

Another test concerns 7G8. The description is as above. The conditions noted are these: P. falciparum in erythrocytes, SYBR Green DNA, 72 h; series mostly up to 28.7 µM. The essentials:
as §1

In a further test the test system is AS120. The test is described as above. To be noted: P. falciparum in erythrocytes, SYBR Green DNA, 72 h; series mostly up to 28.7 µM. The essentials: as §1
Another test concerns ATS189. The description is as above. To be noted: P. falciparum in erythrocytes, SYBR Green DNA, 72 h; series mostly up to 28.7 µM. The essentials:
as §1

The subject of the next test is CP185. The description is as above. To be noted: P. falciparum in erythrocytes, SYBR Green DNA, 72 h; series mostly up to 28.7 µM. The essentials:
as §1

The next test relates to CP191. Described as above. The conditions noted are these: P. falciparum in erythrocytes, SYBR Green DNA, 72 h; series mostly up to 28.7 µM. The essentials:
as §1

Another test concerns CP192. The test is described as above. The conditions noted are these: P. falciparum in erythrocytes, SYBR Green DNA, 72 h; series mostly up to 28.7 µM. The essentials: as §1
The test system of the next test is CP194. Described as above. To be noted: P. falciparum in erythrocytes, SYBR Green DNA, 72 h; series mostly up to 28.7 µM. The essentials:
as §1

Another test has as its system CP201. Described as above. The conditions noted are these: P. falciparum in erythrocytes, SYBR Green DNA, 72 h; series mostly up to 28.7 µM. The gist of the method:
as §1

In a further test the test system is CP203. The test is described as above. To be noted: P. falciparum in erythrocytes, SYBR Green DNA, 72 h; series mostly up to 28.7 µM. The essentials: as §1
A further test relates to CP247. The description is as above. To be noted: P. falciparum in erythrocytes, SYBR Green DNA, 72 h; series mostly up to 28.7 µM. The essentials: as §1
The next test has as its system CP286. The test is described as above. To be noted: P. falciparum in erythrocytes, SYBR Green DNA, 72 h; series mostly up to 28.7 µM. The gist of the method: as §1
The test system of a further test is CP291. The description is as above. To be noted: P. falciparum in erythrocytes, SYBR Green DNA, 72 h; series mostly up to 28.7 µM. The essentials:
as §1

For another test, the system named is CP305. The description is as above. To be noted: P. falciparum in erythrocytes, SYBR Green DNA, 72 h; series mostly up to 28.7 µM. The essentials: as §1
The test system of a further test is HB3. The test is described as above. The conditions noted are these: P. falciparum in erythrocytes, SYBR Green DNA, 72 h; series mostly up to 28.7 µM. The gist of the method: as §1
The subject of the next test is P94_40. Described as above. To be noted: P. falciparum in erythrocytes, SYBR Green DNA, 72 h; series mostly up to 28.7 µM. The gist of the method: as §1
The subject of the next test is PC49. The description is as above. The conditions noted are these: P. falciparum in erythrocytes, SYBR Green DNA, 72 h; series mostly up to 28.7 µM. The gist of the method: as §1

Chain of ATP-dependent 6-phosphofructokinase (Trypanosoma brucei brucei) (O15648 whole entry, looked up): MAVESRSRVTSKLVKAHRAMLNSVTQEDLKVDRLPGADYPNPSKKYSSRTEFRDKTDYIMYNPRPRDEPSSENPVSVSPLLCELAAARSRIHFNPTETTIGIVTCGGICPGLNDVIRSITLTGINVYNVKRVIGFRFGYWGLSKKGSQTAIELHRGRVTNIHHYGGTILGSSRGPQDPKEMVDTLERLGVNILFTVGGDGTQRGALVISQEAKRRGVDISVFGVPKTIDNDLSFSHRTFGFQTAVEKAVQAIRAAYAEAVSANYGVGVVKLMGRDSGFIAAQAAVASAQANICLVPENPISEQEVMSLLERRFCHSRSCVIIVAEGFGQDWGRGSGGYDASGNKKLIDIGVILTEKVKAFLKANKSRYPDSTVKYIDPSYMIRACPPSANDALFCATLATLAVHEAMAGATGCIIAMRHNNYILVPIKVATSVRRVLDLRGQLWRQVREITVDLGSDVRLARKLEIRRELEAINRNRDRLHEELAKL

For the molecule `C/C1=C2/[N-]C(C(CC(N)=O)[C@@]2(C)CCC(=O)NCC(C)OP(=O)([O-])O[C@H]2[C@@H](O)[C@@H](n3cnc4cc(C)c(C)cc43)O[C@@H]2CO)[C@]2(C)N=C(/C(C)=C3N=C(/C=C4N=C1C(CCC(N)=O)C\4(C)C)[C@@H](CCC(N)=O)[C@]\3(C)CC(N)=O)[C@@H](CCC(N)=O)[C@]2(C)CC(N)=O.CC(=O)O.[Co]` (stereo not given in full), the Potency result (in test [1]; in the test with 3D7; in the test on 7G8; in the test on AS120; in the test on ATS189; with CP185) was “inactive” each time. Moreover, the Potency result in the test with CP191, in the test with CP192, in the test with CP194, in the test on CP201, with CP203 and with CP247 was “inactive” throughout. In addition, the Potency result in the test on CP286, in the test with CP291, in the test with CP305, in the test with HB3, in the test with P94_40 and in the test on PC49 was “inactive” throughout. Moreover, the activity, negative = inhibition in [2] (parasite line A) is -2.13%; in test [2] (parasite line B), -2.9%.

Regarding `CO[C@H]1OC2O[C@@]3(C)CC[C@H]4[C@H](C)CC[C@@H]([C@H]1C)[C@@]24OO3` (stereo not given in full), the Potency result in [1] is “inactive”. In addition, the Potency was 25.1 nM (active) in [2] (parasite line A); 15.8 nM (active) in [2] (parasite line B); 14.1 nM (active) in the test on 3D7; 2.2 nM (active) in the test on 7G8; 22.4 nM (active) in the test with AS120; 14.1 nM (active) in the test with ATS189. Further, the Potency in the test on CP185 is 31.6 nM (active); in the test with CP191, 11.2 nM (active); in the test with CP192, 37.9 nM (active); in the test with CP194, 60.1 nM (active); with CP201 it was 75.7 nM (active); in the test with CP203, 30.1 nM (active). For the same molecule, the Potency with CP247 is 25.1 nM (active); in the test on CP286, 17.8 nM (active); in the test with CP291, 26.9 nM (active); with CP305, 15.1 nM (active); with HB3, 7.9 nM (active); in the test with P94_40, 11.2 nM (active). The Potency in the test on PC49 was 25.1 nM (active).

Take `C=C1[C@@H]2CC[C@H](C2)C1(C)C`: the Potency result (in test [1]; with 3D7; with 7G8; with AS120; in the test with ATS189; in the test on CP185) was “inactive” each time. Moreover, the Potency result in the test with CP191, with CP192, with CP194, in the test on CP201, with CP203 and with CP247 was “inactive” throughout. In addition, the Potency entry with CP286, with CP291, in the test with CP305, in the test with HB3, in the test with P94_40 and with PC49 was “inactive” throughout. Further, the activity, negative = inhibition was 10.4% in test [2] (parasite line A) and -2.91% in [2] (parasite line B).

`C[C@]12CC[C@@H]3c4ccc(O)cc4CC[C@H]3[C@@H]1C[C@H](O)C2O` (stereo not given in full): the Potency result (in test [1]; in the test on 3D7; in the test on 7G8; in the test with AS120; in the test on ATS189; in the test with CP185) was “inactive” throughout. The Potency entry with CP191, in the test on CP192, in the test with CP194, with CP201, in the test on CP203 and in the test on CP247 was “inactive” throughout. Also, the Potency result in the test on CP286, in the test with CP291, with CP305, in the test with HB3, with P94_40 and in the test on PC49 was “inactive” throughout. Besides, the results for the activity, negative = inhibition in test [2] (parasite line A) and in [2] (parasite line B) were 7.19% and 12.7%, respectively.

On to `OCC1O[C@H](O[C@H]2C(O)C(O)C(O)O[C@@H]2CO)C(O)C(O)C1O` (stereo not given in full), for which the Potency result (in test [1]; in the test on 3D7; in the test with 7G8; with AS120; with ATS189; with CP185) was “inactive” throughout. Besides, the Potency result with CP191, in the test with CP192, in the test on CP194, in the test with CP201, in the test on CP203 and with CP247 was “inactive” throughout. For the same molecule, the Potency result with CP286, in the test on CP291, with CP305, with HB3, in the test with P94_40 and in the test on PC49 was “inactive” throughout. Further, the activity, negative = inhibition in test [2] (parasite line A) is 7.88%; in test [2] (parasite line B) it was 6.42%.

`CC1(C)SC2C(NC(=O)C(C(=O)O)c3ccccc3)C(=O)N2C1C(=O)O` (stereo not given): the Potency entry (in [1]; in the test on 3D7; in the test with 7G8; in the test with AS120; in the test with ATS189; with CP185) was “inactive” in each case. Also, the Potency entry in the test with CP191, with CP192, in the test with CP194, with CP201, with CP203 and in the test on CP247 was “inactive” in each case. In addition, the Potency result in the test on CP286, in the test with CP291, in the test on CP305, in the test on HB3, in the test on P94_40 and in the test with PC49 was “inactive” throughout. The activity, negative = inhibition in test [2] (parasite line A) is 5.75%; in test [2] (parasite line B), 2.54%.
